# Results as given in PubChem BioAssay.
# Where “and” joins values, the source holds several entries; their conditions need not be identical. Identical values can stand only once. Calls of active or inactive are those of the source.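 How the source made its calls: active means compounds whose cell count with miR-34 switched on is under 0.7 times the count with it off; inactive means the rest.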
# Assay: viability loss with induced miR-34 in A549 – imaging, A549 dox-inducible miR-34, nuclei and caspase counts, primary screen (AID 1347080); further: test concentration not given here
# Details: A549 miR-34 inducible, Hoechst nuclei count, 48 h
# [1] = stronger effect = lower value, cell number ratio, induced over uninduced
# [2] = measured here: relative caspase fold change +Dox/-Dox
# [3] = measured here: total cells with miR-34 induction, stronger effect = lower value
# [4] = measured here: total cells without miR-34 induction
SMILES,fold change [1],fold change [2],cell count [3],cell count [4]
CCCCC[C@H](O)/C=C/[C@@H]1c2cc(CCCCC(=O)O)n(-c3ccccc3)c2C[C@H]1O,0.958 (inactive),1.14,6340,6620
CCCCCCCCCCCCCCCCCCCCCCC(=O)OCC,0.908 (inactive),0.513,4740,5220
CCCCC(C)(C)[C@H](O)/C=C/[C@H]1C=CC(=O)[C@@H]1C/C=C\CCCC(=O)O,0.967 (inactive),1.18,5990,6200
CCCCCCCC/C=C\CCCCCC(=O)OC,0.895 (inactive),0.755,5020,5610
CCCCCCCCCC(=O)N[C@@H](Cc1c[nH]c2ccccc12)C(=O)N[C@@H](CC(N)=O)C(=O)N[C@@H](CC(=O)O)C(=O)N[C@@H]1C(=O)NCC(=O)N[C@@H](CCCN)C(=O)N[C@@H](CC(=O)O)C(=O)N[C@H](C)C(=O)N[C@@H](CC(=O)O)C(=O)NCC(=O)N[C@H](CO)C(=O)NC([C@@H](C)CC(=O)O)C(=O)N[C@@H](CC(=O)c2ccccc2N)C(=O)OC1C (stereo not given in full),0.953 (inactive),0.725,8550,8980
CCCCC[C@H](O)/C=C/[C@H]1[C@H](O)CC(=O)[C@@H]1CCCCCCC(=O)NCCO,0.954 (inactive),1.4,5990,6270
CCCCCCCCCCCCCCCCC/C=C/C(=O)O,0.976 (inactive),0.547,5370,5500
COC(=O)CCC[C@H](O)[C@H](O)CO,1.05 (inactive),0.845,5290,5040
C[Se]CC[C@H](N)C(=O)O,0.969 (inactive),0.907,8780,9060
CN,1.06 (inactive),0.984,4700,4430
CCCCCCCCCCCCC(=O)N[C@H]1CCOC1=O,0.915 (inactive),1.35,5190,5670
COc1cc([C@@H]2OC[C@@H](c3cc(OC)c(OC)c(OC)c3)O2)cc(OC)c1OC,0.96 (inactive),0.869,5040,5250
CCCCC[C@H](O)CC[C@@H]1[C@H]2Cc3cccc(OCC(=O)O)c3C[C@H]2C[C@H]1O,0.95 (inactive),1.46,6200,6530
CCCCC[C@H](O)/C=C/[C@@H]1[C@@H](C/C=C\CCCC(=O)N(C)C)[C@@H](O)C[C@H]1O,0.94 (inactive),1.13,5150,5480
CCCCCC(=O)OC[C@H](CO)OC(=O)CCCCC,0.964 (inactive),0.528,5390,5590
CCCOCCCCCCCCCC(=O)O,1.02 (inactive),1.03,6150,6040
CC(C)OC(=O)CCC/C=C\C[C@@H]1[C@@H](/C=C/[C@H](O)CCc2ccccc2)[C@H](O)C[C@@H]1O,0.945 (inactive),1.74,6060,6410
CCCCC/C=C\C/C=C\CCCCCCCC(=O)OC[C@H](O)CO,0.698 (active),0.477,4490,6430
CC1=C(CC/C(C)=C/CCC2C=CC(C3=CC(=O)OC3O)OC2O)C(C)(C)CCC1 (stereo not given),0.908 (inactive),0.704,1170,1290
C=C1C(=O)O[C@H](CCCCCCCC)[C@H]1C(=O)O,1.04 (inactive),0.706,6150,5890

SMILES,fold change [1],fold change [2],cell count [3],cell count [4]
OC[C@H]1O[C@H](O[C@H]2[C@H](O)[C@@H](O)[C@H](O)O[C@@H]2CO)[C@H](O)[C@@H](O)[C@@H]1O,0.99 (inactive),0.551,8780,8870
Nc1nc2[nH]c(=O)[nH]c2c(=O)[nH]1,0.901 (inactive),0.746,6070,6740
CCCCCCCC/C=C\CCCCCCCCOCCOP(=O)([O-])OCC[N+](C)(C)C,0.927 (inactive),0.887,5510,5950
CCCCC[C@H](O)/C=C/[C@H]1C=CC(=O)[C@@H]1CCCCCCC(=O)OCC,0.941 (inactive),1.83,5280,5620
CCCCCC#CCC#CCC#CCCCCCCC(=O)O,0.97 (inactive),0.33,5730,5910
O=C(CCCCc1ccccc1)C(F)(F)C(F)(F)F,0.952 (inactive),1.77,5980,6280
CCOC(=O)c1ccc(N=Nc2ccc(O)c(CC(=O)O)c2)cc1,0.95 (inactive),0.801,6160,6490
CCCCC/C=C\C/C=C\CC/C=C\CCCC(=O)OCC,1.04 (inactive),1.09,5570,5390
CCCCCCCCCCCCCCCCOC[C@H](COP(=O)([O-])OCC[N+](C)(C)C)OC(=O)CCC,0.868 (inactive),0.912,5110,5890
CCCCCCCCCCCCCCCCCC(=O)NCCO,0.986 (inactive),1.01,6030,6120
COc1cc(/C=C/c2ccc(Cl)cc2)cc(OC)c1,1.01 (inactive),0.802,6120,6070
CCCCC(C)(C)[C@H](O)/C=C/[C@H]1[C@H](O)CC(=O)[C@@H]1CC(=O)CCCCC(=O)O,0.919 (inactive),1.32,5680,6180
CCCCC/C=C/C=C1/C(=O)C[C@H](O)[C@@H]1C/C=C\CCCC(=O)O,1.04 (inactive),1.03,6090,5880
O=C(O)CCCCCCCCCCCNC(=O)NC1CCCCC1,0.963 (inactive),0.896,5580,5790
CCCCC[C@H](O)/C=C/[C@@H]1[C@@H](C/C=C\CCCCO)[C@@H](O)C[C@H]1O,0.871 (inactive),1.35,5490,6300
CS(=O)(=O)NC(=O)CCC/C=C\C[C@H]1C(=O)C[C@@H](O)[C@@H]1/C=C/[C@@H](O)COc1ccccc1,0.897 (inactive),1.55,5660,6300
CCCCC[C@H](O)/C=C/[C@@H]1[C@@H](C/C=C/CCCC(=O)O)[C@@H](O)C[C@H]1O,0.9 (inactive) and 0.944 (inactive),1.55 and 0.855,5350 and 5640,5940 and 5970
CCCCC/C=C\CCCC/C=C\C/C=C\CCCC(=O)O,0.917 (inactive),0.462,5360,5850
Cc1nc(-c2ccc(C(F)(F)F)cc2)sc1C(=O)NCc1ccc(OC(C)(C)C(=O)O)cc1,0.946 (inactive),0.5,5220,5520
CC/C=C\C/C=C\C/C=C\CCCCCCCC(=O)NCCO,1.05 (inactive),0.865,5950,5670

SMILES,fold change [1],fold change [2],cell count [3],cell count [4]
C#CCOc1ccccc1CCCCCC(=O)NS(C)(=O)=O,0.952 (inactive),0.875,5890,6190
CCCCC/C=C\C=C\C(O)CCCCCCCC(=O)OC[C@@H](COC(=O)CCCCCCC/C=C\C=C\C(O)CCCCC)OC(=O)CCCCCCC/C=C\C=C\C(O)CCCCC (stereo not given in full),1.03 (inactive),1.09,5890,5740
OCC(O)[C@@H](O)CO (stereo not given in full),0.92 (inactive),0.896,8910,9680
CCOc1c2c(c(OCC)c3ccccc13)C(=O)N(c1ccc(CC(=O)NS(=O)(=O)c3ccccc3)cc1)C2,0.911 (inactive),1.11,5560,6100
CCCCCC(=O)CC[C@H]1[C@H](O)CC(=O)[C@@H]1CCCCCCC(=O)O,0.94 (inactive),1.43,5620,5980
CCCCCC(=O)/C=C/[C@@H]1[C@@H](CCCCCCC(=O)O)[C@@H](O)C[C@H]1O,1.03 (inactive),1.29,5670,5520
CCCCC/C=C\C/C=C\C/C=C\C/C=C\CCCC(=O)C(F)(F)F,0.997 (inactive),0.841,5370,5390
c1ccc([B-]2(c3ccccc3)[NH2+]CCO2)cc1,0.926 (inactive),1.45,3950,4260
CCCCC[C@H](O)/C=C/[C@H]1C(=O)C[C@H](O)[C@@H]1CCCCCCC(=O)O,0.92 (inactive),0.486,4900,5320
CCCCCC(=O)CC[C@H]1C(=O)C[C@H](O)[C@@H]1C/C=C\CCCC(=O)O,1.27 (inactive),1.09,6060,4770
CCCCC[C@@H](O)/C=C/[C@@H]1[C@@H](C/C=C\CCCC(=O)O)[C@@H](O)C[C@H]1O,0.977 (inactive),1.24,5960,6100
CCCCCCCCCCCCCCCC(=O)OC[C@H](COP(=O)([O-])OCC[N+](C)(C)C)OC(=O)CCCC(=O)/C=C/C(=O)O,1 (inactive),0.771,5760,5760
CCCCCCCCCCCCCCCC(=O)NC[C@@H](C)O,1.02 (inactive),0.848,6270,6160
CCCC1([C@@H](O)C/C=C/[C@H]2[C@H](O)CC(=O)[C@@H]2CCCCCCC(=O)O)CCC1,0.95 (inactive),1.46,5970,6280
CCCCCCCC/C=C\CCCCCCCC(=O)OCC,1 (inactive),0.399,5610,5590
CCCCCCCCCCCCCCCCCCCCCCCCC(=O)OC,1.06 (inactive),0.88,6850,6470
CCCCC[C@H](O)/C=C/[C@@H]1[C@@H](CCCCCCCO)[C@@H](O)C[C@H]1O,0.922 (inactive),1.15,5540,6010
CCCCC/C=C\C=C1\C(=O)CC[C@@H]1C/C=C\CCCC(=O)O,0.94 (inactive),0.792,5640,6000
COC(=O)CCCCCC[C@@H]1[C@@H](CCC(O)C#Cc2ccccc2F)[C@H](O)C[C@@H]1O (stereo not given in full),1.01 (inactive),0.855,5830,5780
CC/C=C\C/C=C\C/C=C\C/C=C\CCCCC(=O)OC,0.976 (inactive),1.08,5040,5160
